SMILES strings stand for the structures. Unmarked numbers belong to inactive results. Results filed as inconclusive are left out. Calls of active or inactive are those of the source. Unless noted, calls come from the whole dose curve; as a rule, active = well fitted curve in the direction sought with a large enough effect in the repeat runs; inconclusive = weak or mixed curves; inactive = no such curve, though single readings can be large; an effect the other way counts as inactive or inconclusive.

For assay [1], the target named is Thyrotropin receptor (Homo sapiens) (UniProt P16473). The experiment in a line: qHTS assay to identify small molecule agonists of the thyroid stimulating hormone receptor (TSHR) signaling pathway (AID 1224843; calls by dose curve; note: nearly all actives have a fitted effect of over 45% in size). The method in brief:
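HEK293/TSHR, 800 cells/well; cpd 30 min RT; add cAMP-d2 + anti-cAMP-cryptate, 1 h RT; fluorescence read on plate reader. 15-pt titration, n=3.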
A general note: In qHTS, concentration-response curves come from the screen itself.

The nature of assay [2]: qHTS assay to identify small molecule agonists of the hypoxia (HIF-1) signaling pathway - cell viability counter screen (AID 1224844; calls by dose curve; note: nearly all actives have a fitted effect of over 50% in size; note: potency is the fitted concentration of half-maximal effect). The method in brief: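 HRE-bla ME-180; 0.5% dFBS; cpd 17 h, 37C, 5% CO2; CellTiter-Glo lum., 30 min RT, post-FRET read, same wells.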
The nature of assay [3]: qHTS assay to identify small molecule agonists of the hypoxia (HIF-1) signaling pathway (AID 1224846; active = well fitted activation curve with a large enough effect in the signal ratio in the repeat runs, not every such curve was filed as active; the % refers to the signal ratio). Put shortly: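 Reporter induction in HRE-bla ME-180 cells is taken as agonism: cells sit 5 hrs after plating, receive compounds or DMSO only, incubate 17 hrs at 37C under 5% CO2, and are loaded with CCF4-AM for beta-lactamase FRET measurement.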
A short description of assay [4]: qHTS assay to identify small molecule agonists of H2AX - cell viability counter screen (AID 1224847; calls by dose curve; note: top concentration of the series differs between compounds; nearly all actives have a fitted effect of over 30% in size). Put shortly: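 Read-out: CellTiter-Glo luminescence, 30 min RT. Cells: wild-type CHO-K1, 1000/well, 10% FBS, plated overnight at 37C. Treatment: 15 concentrations, 3 hr, 37C, 0.76% DMSO.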
A short description of assay [5]: qHTS assay to identify small molecule antagonists of the estrogen related receptor (ERR) signaling pathway from Tox21 library (AID 1224848). Note: nearly all actives have a fitted effect of over 50% in size. The method in brief: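 Compounds dissolved in DMSO are pin-transferred onto ERR reporter cells (2,000 per well) that have settled for 6 h at 37 C. Plates then incubate 18 h at 37 C before ONE-Glo luciferase reagent and a luminescence read 30 min later.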

A short description of assay [6]: qHTS assay to identify small molecule agonists of the estrogen related receptor (ERR) signaling pathway from Tox21 library (AID 1224849; calls by dose curve; note: nearly all actives have a fitted effect of over 15% in size). The settings on record: ERR reporter cell line, ONE-Glo luciferase, 18 h; at 92.4 µM (top of the series) unless noted. The method in brief:
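Tox21 compounds tested for ERR agonism in an NTP reporter cell line: 18 h treatment at 37 C, then ONE-Glo luminescence.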

Assay [7] is described as follows: qHTS RealTime-Glo MT Cell Viability Assay in HepG2 cells - 24 hour (AID 1224867). Note: nearly all actives have a fitted effect of over 50% in size. Put shortly: (§1)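 Real-time, nonlytic viability: 600 HepG2 cells/well mixed with NanoLuc enzyme plus prosubstrate; 5 h settle, compound (DMSO) added by pintool; luminescence monitored over 40 h at 37 C.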
A short description of assay [8]: qHTS RealTime-Glo MT Cell Viability Assay in HEK293 cells - 32 hour (AID 1224868). Note: nearly all actives have a fitted effect of over 50% in size. Note: potency is the fitted concentration of half-maximal effect. The method in brief: (§2)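 Cells + reagent dispensed (600 cells/well, HEK293) → 5 h at 37 C/5% CO2 → 23 nL compound in DMSO pinned → 40 h at 37 C → luminescence read at 0, 8, 16, 24, 32, 40 h.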
A short description of assay [9]: A CellTox Green Cytotoxicity Assay to monitor cytotoxicity in HEK293 cells - 0 hour (AID 1224869). Note: nearly all actives have a fitted effect of over 50% in size. The method in brief:
(§3)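 Tox21 screen in HEK293: membrane-impermeant cyanine dye fluoresces on binding dead-cell DNA; compound pinned 5 h post-seeding, plates held at 37 C, signal read repeatedly through 40 h.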

Assay [10] is described as follows: qHTS RealTime-Glo MT Cell Viability Assay in HepG2 cells - 40 hour (AID 1224870). Note: nearly all actives have a fitted effect of over 50% in size. Put shortly: (§4)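 HepG2 cells (600/well) mixed with RealTime-Glo MT reagent, settled 5 h at 37 C/5% CO2 before compound addition. Nonlytic NanoLuc luminescence from viable-cell prosubstrate reduction read repeatedly during 40 h treatment at 37 C.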
A short description of assay [11]: A CellTox Green Cytotoxicity Assay to monitor cytotoxicity in HEK293 cells - 40 hour (AID 1224871). Note: nearly all actives have a fitted effect of over 45% in size. The method in brief:
as §3

A short description of assay [12]: qHTS RealTime-Glo MT Cell Viability Assay in HEK293 cells - 16 hour (AID 1224872). Put shortly: as §2
Assay [13] in a line: qHTS RealTime-Glo MT Cell Viability Assay in HepG2 cells - 8 hour (AID 1224873). Note: nearly all actives have a fitted effect of over 55% in size. Put shortly:
as §4

Assay [14] is described as follows: qHTS RealTime-Glo MT Cell Viability Assay in HEK293 cells - 40 hour (AID 1224874). Note: nearly all actives have a fitted effect of over 50% in size. Note: potency is the fitted concentration of half-maximal effect. The settings on record: RealTime-Glo luminescence; max response: stronger effect = lower value. The method in brief:
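HEK293 + NanoLuc + prosubstrate, 600 cells/well; 5 h, 37 C/5% CO2; compound 23 nL in DMSO by pintool; 37 C; luminescence read at 0, 8, 16, 24, 32 and 40 h time points.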

Assay [15] can be described thus: A CellTox Green Cytotoxicity Assay to monitor cytotoxicity in HEK293 cells - 24 hour (AID 1224875). Note: nearly all actives have a fitted effect of over 45% in size. Put shortly: as §3
Assay [16] in a line: A CellTox Green Cytotoxicity Assay to monitor cytotoxicity in HepG2 cells - 16 hour (AID 1224876). Note: nearly all actives have a fitted effect of over 45% in size. Put shortly:
(§5)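 Measurements at 0, 8, 16, 24, 32 and 40 h of treatment captured CellTox Green fluorescence in HepG2 cells that had been co-plated with reagent and preincubated 5 h at 37 C/5% CO2.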

Assay [17] is described as follows: qHTS RealTime-Glo MT Cell Viability Assay in HepG2 cells - 32 hour (AID 1224877). Note: nearly all actives have a fitted effect of over 55% in size. Put shortly: as §1
Assay [18] can be described thus: A CellTox Green Cytotoxicity Assay to monitor cytotoxicity in HepG2 cells - 40 hour (AID 1224879). Note: nearly all actives have a fitted effect of over 40% in size. Put shortly:
as §5

Assay [19] in a line: qHTS assay to identify small molecule agonists of H2AX (AID 1224845; active = well fitted activation curve with a large enough effect in the signal ratio in the repeat runs, not every such curve was filed as active; the % refers to the signal ratio). Put shortly:
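Wild-type CHO-K1 cells, plated overnight, exposed 3hr at 37C to 15 concentrations (0.76% DMSO final). Lysed, then HTRF anti-pH2AX (S139) cryptate and anti-H2AX-d2 antibodies, 24 hr room temperature; 665/620 nm emission read.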

Assay [20] can be described thus: A CellTox Green Cytotoxicity Assay to monitor cytotoxicity in HepG2 cells - 24 hour (AID 1224878). Note: nearly all actives have a fitted effect of over 45% in size. Put shortly:
as §5
% is set by controls: 0 for no effect and ±100 for the full control effect.

Thyrotropin receptor (Homo sapiens), sequence (P16473 whole entry, looked up): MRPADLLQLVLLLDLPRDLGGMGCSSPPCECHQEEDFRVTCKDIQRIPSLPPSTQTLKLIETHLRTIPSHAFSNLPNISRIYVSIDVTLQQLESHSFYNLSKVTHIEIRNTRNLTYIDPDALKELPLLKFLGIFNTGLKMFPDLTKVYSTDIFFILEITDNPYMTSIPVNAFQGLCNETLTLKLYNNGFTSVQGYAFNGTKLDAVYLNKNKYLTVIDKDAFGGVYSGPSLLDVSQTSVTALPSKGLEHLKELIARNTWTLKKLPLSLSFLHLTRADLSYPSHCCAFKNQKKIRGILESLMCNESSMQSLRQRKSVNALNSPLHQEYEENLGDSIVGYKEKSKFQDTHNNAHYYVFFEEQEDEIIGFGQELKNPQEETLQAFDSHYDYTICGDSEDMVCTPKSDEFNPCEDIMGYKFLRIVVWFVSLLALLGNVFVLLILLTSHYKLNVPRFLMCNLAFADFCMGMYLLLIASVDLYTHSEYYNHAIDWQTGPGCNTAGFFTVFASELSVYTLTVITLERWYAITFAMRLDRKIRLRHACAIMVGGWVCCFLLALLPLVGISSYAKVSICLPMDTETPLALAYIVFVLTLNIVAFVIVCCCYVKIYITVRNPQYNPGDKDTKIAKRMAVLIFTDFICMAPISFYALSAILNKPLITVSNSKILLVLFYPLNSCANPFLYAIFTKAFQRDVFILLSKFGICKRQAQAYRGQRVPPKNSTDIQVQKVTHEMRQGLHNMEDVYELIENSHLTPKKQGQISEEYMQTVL

Consider `CCCCOc1ccc(N)cc1`, for which the Potency entry in assay [1], in [2], in assay [4], in [5], in [8] and in [9] was “inactive” each time. For the same molecule, the Potency entry in [10], in [11], in assay [12], in assay [15], in assay [16] and in [17] was “inactive” each time. For the same molecule, the Potency result in assay [18] was “inactive”. Further, the call in [3], in assay [7] and in assay [13] was inactive. In addition, in [6], the activity change, positive = activation is 3.06%. In addition, in [14], the max response is 0.387%.

`O=C1CCCN1CCO`: the Potency entry in assay [1], in assay [19], in assay [4], in [8], in assay [9] and in [10] was “inactive” in each case. Further, the Potency result in assay [11], in assay [12], in assay [15], in assay [16], in assay [17] and in assay [20] was “inactive” throughout. Besides, in [18], the Potency entry was “inactive”. In addition, the Potency in assay [2] was 21.9 µM (active). Besides, the outcome in [7] and in assay [13] was inactive. The max response in assay [14] was -23.9%.

In the case of `CCCCCCOC(=O)c1ccccc1`, the Potency result in assay [1], in [19], in assay [4], in assay [5], in assay [9] and in assay [10] was “inactive” each time. Moreover, the Potency result in [11], in assay [12], in assay [15], in assay [16], in assay [17] and in assay [20] was “inactive” each time. Besides, the Potency result in [18] was “inactive”. Also, in assay [2], the Potency is 19.5 µM (active). Also, in assay [6], the activity change, positive = activation was 5.95%. Moreover, in assay [13], the call was inactive.

As to `Cc1c(N=C=O)cccc1N=C=O`, the Potency result in [1], in assay [2], in [19], in assay [4], in assay [8] and in assay [9] was “inactive” throughout. Moreover, the Potency entry in [10], in assay [11], in assay [12], in assay [15], in assay [16] and in assay [17] was “inactive” each time. The result in [7] and in assay [13] was inactive. Besides, the max response in assay [14] was 2.75%.

Consider `Cc1ccc(NC(=O)c2ccc(CN3CCN(C)CC3)cc2)cc1Nc1nccc(-c2cccnc2)n1`, for which the Potency entry in assay [1], in assay [2], in assay [19], in [9], in assay [10] and in assay [11] was “inactive” in each case. The Potency result in assay [15], in assay [16], in assay [17] and in [20] was “inactive” throughout. Also, the molecule was classed as inactive in assay [7] and in [13]. In addition, the Potency in [8] and in assay [14] was 21.3 µM (active) each time.

As to `O=C(Cl)c1ccc(F)c(Cl)c1`, the Potency result in assay [1], in [2], in [4], in assay [5], in assay [9] and in assay [10] was “inactive” each time. The Potency result in assay [11], in assay [15], in assay [16], in assay [17], in assay [20] and in assay [18] was “inactive” in each case. Further, the result in [3], in assay [7] and in [13] was inactive. Besides, in [6], the activity change, positive = activation was -7.97%. Also, the max response in [14] was 35.2%.

Take `CCN(CCCCOC(=O)c1ccc(OC)c(OC)c1)C(C)Cc1ccc(OC)cc1` (stereo not given): the Potency entry in assay [1], in assay [2], in assay [19], in [4], in assay [9] and in [15] was “inactive” each time. Also, the Potency entry in [16] and in [17] was “inactive” in each case. Moreover, in assay [6], the activity change, positive = activation was -16.6% [at 42.5 µM]. Also, the outcome in [7] and in assay [13] was inactive.

Turning to `CCCC1CCOC(C)S1` (stereo not given), the Potency result in [1], in [2], in assay [4], in [8], in assay [9] and in [10] was “inactive” throughout. Besides, the Potency entry in assay [11], in assay [12], in assay [15], in [16], in assay [17] and in assay [20] was “inactive” each time. For the same molecule, in [18], the Potency result was “inactive”. Further, the call in assay [3], in [7] and in [13] was inactive. Further, in [14], the max response was 4.04%.

Source of the values: PubChem BioAssay (Tox21).
